Our source for the Potency and outcome values is PubChem BioAssay (Tox21).

A short description of test [1]: qHTS assay to identify small molecule agonists of the RXR signaling pathway - cell viability counter screen (AID 1159529).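 Note: HEK 293T cells carrying an RXR-alpha UAS beta-lactamase reporter; series mostly up to about 77 µM; nearly all actives have a fitted effect of over 50% in size.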 The method, boiled down:
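Steps: seed RXR-alpha-UAS-bla HEK 293T cells in assay medium containing 2% charcoal-stripped FBS; incubate 5 hr; add compounds in DMSO; incubate 16 hr at 37 C; after the bla read, add CellTiter-Glo and read luminescence at 30 min.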

The nature of test [2]: qHTS assay to identify small molecule antagonists of the retinoid acid receptor (RAR) signaling pathway - cell viability counter screen (AID 1159551). Note: nearly all actives have a fitted effect of over 35% in size. The method, boiled down:
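Cells (C3RL4) are plated, incubated overnight, dosed with compound in DMSO, then given retinol at 1 uM final. After 6 h at 37 C, CellTiter-Glo is added and luminescence read following 30 min at room temperature.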

The nature of test [3]: qHTS assay to identify small molecule antagonists of the retinoic acid receptor (RAR) signaling pathway (AID 1159552; note: nearly all actives have a fitted effect of over 50% in size). A digest of the protocol: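 Retinol at 1 uM final stimulated RARE-luciferase expression in C3RL4 cells exposed to test compounds for 6 hr at 37 C. Reduced luminescence, read 30 min after detection reagent, indicated pathway antagonism.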
A short description of test [4]: qHTS assay to identify small molecule agonists of the retinoic acid receptor (RAR) signaling pathway (AID 1159553). A digest of the protocol:
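Seed C3RL4 reporter cells at 1,000 per well and incubate overnight at 37 C. Add compounds in DMSO, incubate 6 hr. Add luciferase reagent, wait 30 min at room temperature, read luminescence.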

The nature of test [5]: qHTS assay to identify small molecule antagonists of the estrogen related receptor (ERR) signaling pathway - cell viability counter screen (AID 1224818). Note: series mostly up to about 46 µM. The method, boiled down: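 ERR cells, 2,000/well; 6 h settle at 37 C/5% CO2; compound pin transfer (DMSO); 17.5 h at 37 C; CellTiter-Fluor, 30 min, fluorescence read.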
The nature of test [6]: qHTS assay to identify small molecule agonists of the estrogen related receptor (ERR) signaling pathway (AID 1224820). A digest of the protocol: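 An ERR cell line provided by NTP was seeded at 2,000 cells per well and allowed to settle for 6 h before compounds in DMSO were added. After 18 h at 37 C, luciferase activity was measured by One-Glo luminescence.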
A short description of test [7]: qHTS assay to identify small molecule antagonists of the estrogen related receptor signaling pathway with the pleiotropic PPARgamma coactivator (PGC) cell viability counter screen (AID 1224822; note: series mostly up to about 46 µM). The method, boiled down:
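Multiplexed viability counter screen run in PGC/ERR cells treated with compounds for 17.5 h at 37 C; live-cell protease signal measured by CellTiter-Fluor fluorescence.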

A short description of test [8]: qHTS assay to identify small molecule agonists of the estrogen related receptor signaling pathway with the pleiotropic PPARgamma coactivator (PGC) (AID 1224823). A digest of the protocol:
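Compounds dissolved in DMSO are added by pin tool to PGC/ERR cells that have settled for 6 h, and incubation continues 18 h at 37 C. Reporter output is measured as One-Glo luminescence.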

Test [9] can be described thus: qHTS assay to identify small molecule antagonists of the estrogen related receptor (ERR) signaling pathway from Tox21 library - cell viability counter screen (AID 1224834). Note: nearly all actives have a fitted effect of over 30% in size. Note: potency is the fitted concentration of half-maximal effect. The method, boiled down:
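ERR cells, 2,000/well; 6 h settle at 37 C/5% CO2; pin-tool compound transfer in DMSO; 17.5 h at 37 C; CellTiter-Fluor, 30 min; fluorescence intensity.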

A short description of test [10]: qHTS assay to identify small molecule agonists of the constitutive androstane receptor (CAR) signaling pathway - cell viability counter screen (AID 1224836). Note: nearly all actives have a fitted effect of over 45% in size. Note: potency is the fitted concentration of half-maximal effect. A digest of the protocol:
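Cells were seeded and incubated 4 hrs. Compounds were added across 15 concentrations together with PK11195 at 0.75 uM final. Plates were incubated 23 hrs at 37 C. CellTiter-Fluor was added and fluorescence measured.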

A short description of test [11]: qHTS assay to identify small molecule antagonists of the constitutive androstane receptor (CAR) signaling pathway - cell viability counter screen (AID 1224837). Note: nearly all actives have a fitted effect of over 45% in size. Note: potency is the fitted concentration of half-maximal effect. A digest of the protocol:
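Viability was measured with CellTiter-Fluor in a HepG2 line carrying stably transfected hCAR and a CYP2B6-2.2kb construct. Cells were exposed for 23 hr at 37 C to 15 compound concentrations with 50 nM CITCO as agonist.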

In test [12] the target is Nuclear receptor subfamily 1 group I member 3 (Homo sapiens) (UniProt Q14994). In words: qHTS assay to identify small molecule antagonists of the constitutive androstane receptor (CAR) signaling pathway (AID 1224838).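 Note: HepG2 cells stably expressing hCAR with CYP2B6 luciferase reporter stimulated by CITCO; nearly all actives have a fitted effect of over 40% in size.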 A digest of the protocol:
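Antagonist mode used CITCO at a final 50 nM to activate CAR in human hepatoma HepG2 cells carrying stable hCAR and a 2.2 kb CYP2B6 promoter-luciferase construct. Compounds were tested at 15 concentrations over 24 h, with luminescence as the end point.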

The target is the same in test [13]. Nature of the test: qHTS assay to identify small molecule agonists of the constitutive androstane receptor (CAR) signaling pathway (AID 1224839). Note: series mostly up to about 92 µM; nearly all actives have a fitted effect of over 15% in size. The method, boiled down: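 Cells were plated and incubated 4 hrs, then dosed with compounds at 15 concentrations. PK11195 was added to 0.75 uM final. After 24 hrs at 37 C, luciferase luminescence was measured.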
The nature of test [14]: qHTS assay to identify small molecule antagonists of the estrogen related receptor signaling pathway with the pleiotropic PPARgamma coactivator (PGC) from Tox21 10K library - cell viability counter screen (AID 1224840; active = well fitted cell-killing curve with a large enough effect in the repeat runs, not every such curve was filed as active; note: nearly all actives have a fitted effect of over 40% in size; note: potency is the fitted concentration of half-maximal effect). The method, boiled down:
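Multiplexed viability counter screen in the PGC/ERR cell line: cells treated with DMSO-dissolved compounds for 17.5 hours at 37 C, then viability measured as CellTiter-Fluor fluorescence.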

A short description of test [15]: qHTS assay to identify small molecule antagonists of the estrogen related receptor signaling pathway with the pleiotropic PPARgamma coactivator (PGC) from Tox21 10K library (AID 1224841; call rule not given here; note: actives are mostly falling curves and most rising ones were filed inactive; nearly all actives have a fitted effect of over 50% in size; note: potency is the fitted concentration of half-maximal effect). A digest of the protocol: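 Steps: plate 2,000 PGC/ERR cells per well; incubate 6 h at 37 C with 5% CO2; transfer compounds from DMSO stocks by pin tool; incubate 18 h at 37 C; add One-Glo; measure luminescence 30 min later.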

The nature of test [16]: qHTS assay to identify small molecule agonists of the estrogen related receptor signaling pathway with the pleiotropic PPARgamma coactivator (PGC) from Tox21 10K library (AID 1224842). Note: nearly all actives have a fitted effect of over 15% in size. The method, boiled down:
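PGC/ERR reporter cell line, 2,000 cells per well, incubated 6 h at 37 C before 23 nL compound in DMSO was added. After 18 h at 37 C, One-Glo luminescence read following 30 min at room temperature.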

The target of test [17] is Thyrotropin receptor (Homo sapiens) (UniProt P16473). In words: qHTS assay to identify small molecule agonists of the thyroid stimulating hormone receptor (TSHR) signaling pathway (AID 1224843; calls by dose curve; note: nearly all actives have a fitted effect of over 45% in size). A digest of the protocol:
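Agonist-mode screen: TSHR HEK293 cells received test chemicals for half an hour at room temperature, then HTRF cAMP detection reagents for one hour prior to fluorescence measurement. Each chemical ran as a 15-concentration series, triplicated.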

For test [18], the target named is Luciferin 4-monooxygenase (Photinus pyralis) (UniProt P08659). In words: qHTS assay to identify small molecule inhibitors of firefly luciferase (AID 1224835). Note: series mostly up to about 120 µM; nearly all actives have a fitted effect of over 25% in size. A digest of the protocol: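 Biochemical qHTS: compounds run as interplate titrations against purified firefly enzyme, with D-luciferin and ATP each at its KM concentration. Light output recorded by CCD imaging.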
Luciferin 4-monooxygenase (Photinus pyralis), sequence (P08659 whole entry, looked up): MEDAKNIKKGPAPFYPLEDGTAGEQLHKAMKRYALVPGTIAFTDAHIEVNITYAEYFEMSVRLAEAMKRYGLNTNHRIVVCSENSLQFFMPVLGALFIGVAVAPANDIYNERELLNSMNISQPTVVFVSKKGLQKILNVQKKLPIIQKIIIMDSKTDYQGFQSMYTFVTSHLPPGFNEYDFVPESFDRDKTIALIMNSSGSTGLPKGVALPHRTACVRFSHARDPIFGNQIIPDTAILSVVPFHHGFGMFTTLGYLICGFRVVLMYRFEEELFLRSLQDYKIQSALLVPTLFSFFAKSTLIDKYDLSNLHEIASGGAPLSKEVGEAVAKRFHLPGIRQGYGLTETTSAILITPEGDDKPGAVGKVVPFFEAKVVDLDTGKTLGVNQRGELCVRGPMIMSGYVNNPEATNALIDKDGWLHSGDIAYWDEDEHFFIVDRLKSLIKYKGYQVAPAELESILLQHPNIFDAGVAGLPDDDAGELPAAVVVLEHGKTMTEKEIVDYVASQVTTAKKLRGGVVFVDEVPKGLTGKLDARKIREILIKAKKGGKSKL

“And” between values parts separate entries of the source, which are not always exact repeats. Equal entries are not always repeated. Inconclusive results are not listed. The source made the active and inactive calls. Unless noted, calls come from the whole dose curve; as a rule, active = well fitted curve in the direction sought with a large enough effect in the repeat runs; inconclusive = weak or mixed curves; inactive = no such curve, though single readings can be large; an effect the other way counts as inactive or inconclusive.

Nuclear receptor subfamily 1 group I member 3 (Homo sapiens), sequence (Q14994 whole entry, looked up): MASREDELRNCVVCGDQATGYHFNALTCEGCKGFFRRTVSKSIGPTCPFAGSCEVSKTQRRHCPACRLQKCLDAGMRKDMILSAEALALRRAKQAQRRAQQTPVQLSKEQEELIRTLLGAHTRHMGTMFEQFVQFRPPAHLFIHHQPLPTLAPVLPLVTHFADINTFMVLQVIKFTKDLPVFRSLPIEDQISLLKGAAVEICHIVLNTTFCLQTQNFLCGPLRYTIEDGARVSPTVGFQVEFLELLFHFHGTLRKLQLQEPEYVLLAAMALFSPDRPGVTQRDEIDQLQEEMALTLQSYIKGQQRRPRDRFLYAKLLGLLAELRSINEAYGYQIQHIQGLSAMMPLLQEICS
Thyrotropin receptor (Homo sapiens), sequence (P16473 whole entry, looked up): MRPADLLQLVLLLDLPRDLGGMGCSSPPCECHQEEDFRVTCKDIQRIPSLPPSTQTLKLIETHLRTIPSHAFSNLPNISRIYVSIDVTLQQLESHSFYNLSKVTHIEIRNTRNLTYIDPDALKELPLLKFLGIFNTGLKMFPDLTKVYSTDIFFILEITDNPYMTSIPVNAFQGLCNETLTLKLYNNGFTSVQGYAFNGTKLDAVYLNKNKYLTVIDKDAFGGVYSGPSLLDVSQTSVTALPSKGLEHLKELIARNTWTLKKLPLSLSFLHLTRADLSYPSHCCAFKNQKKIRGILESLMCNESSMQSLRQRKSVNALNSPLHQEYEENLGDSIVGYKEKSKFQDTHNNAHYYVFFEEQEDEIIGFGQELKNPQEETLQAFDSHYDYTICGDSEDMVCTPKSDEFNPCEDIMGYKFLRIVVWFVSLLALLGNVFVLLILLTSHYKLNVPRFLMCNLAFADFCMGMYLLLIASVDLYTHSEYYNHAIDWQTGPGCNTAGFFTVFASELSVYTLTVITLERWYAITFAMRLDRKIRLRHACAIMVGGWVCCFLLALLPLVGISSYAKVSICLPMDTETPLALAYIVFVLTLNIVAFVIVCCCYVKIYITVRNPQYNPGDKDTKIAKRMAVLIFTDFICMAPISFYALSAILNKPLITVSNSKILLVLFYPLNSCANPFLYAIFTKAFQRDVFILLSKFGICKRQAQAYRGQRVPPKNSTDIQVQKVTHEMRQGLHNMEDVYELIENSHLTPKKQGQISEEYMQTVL

For the molecule `CCCCC1C(=O)N(c2ccccc2)N(c2ccccc2)C1=O`, the Potency result in [1], in test [3], in test [6], in test [8], in [9] and in test [10] was “inactive” each time. Moreover, the Potency entry in [11], in [12], in test [13], in [14], in test [15] and in [16] was “inactive” throughout. The outcome in test [2], in test [4], in test [5], in [7] and in test [17] was inactive.
Turning to `O=C1CN(/N=C/c2ccc([N+](=O)[O-])o2)C(=O)N1`, the Potency entry in test [1], in [3], in [18], in test [12], in test [13] and in test [16] was “inactive” throughout. Also, the molecule was called inactive in test [2], in test [4] and in test [17]. For the same molecule, the Potency in test [9] is 30.5 µM (active) and 61.1 µM (active); in [10], 27.2 µM (active) and 21.7 µM (active) and 13.3 µM (active); in [11] it was 27.2 µM (active) and 21.7 µM (active) and 21.1 µM (active); in [14], 54.3 µM (active); in test [15], 19.3 µM (active) and 24.3 µM (active) and 16.8 µM (active).
Take `Nc1ccc(S(=O)(=O)c2ccc(N)cc2)cc1`: the Potency entry in test [1], in [3], in test [9], in test [18], in test [10] and in test [11] was “inactive” in each case. The Potency result in test [14] is “inactive”. Also, the outcome in [2], in [4] and in test [17] was inactive.
On to `O=c1cc[nH]c(=S)[nH]1`, for which the Potency entry in test [1], in test [3], in test [9], in test [10], in [11] and in [12] was “inactive” throughout. For the same molecule, the Potency entry in test [13], in [14], in test [15] and in [16] was “inactive” each time. The call in test [2], in [4] and in [17] was inactive.
In the case of `Cc1cn([C@H]2C[C@H](N=[N+]=[N-])[C@@H](CO)O2)c(=O)[nH]c1=O`, the Potency result in test [1], in test [3], in test [9], in [18], in test [10] and in test [11] was “inactive” each time. For the same molecule, the Potency result in test [14], in [15] and in test [16] was “inactive” each time. The result in test [2] and in [4] was inactive.
In the case of `O=S(=O)(O)c1ccc2cc(O)ccc2c1`, the Potency result in test [1], in [3], in [9], in test [10], in [11] and in test [12] was “inactive” each time. For the same molecule, the Potency entry in test [13] and in [14] was “inactive” each time. Also, the molecule was called inactive in test [2] and in test [4].
As for `CCCN(CCC)S(=O)(=O)c1ccc(C(=O)O)cc1`, the Potency entry in test [1], in test [3], in [9], in [18], in test [10] and in test [11] was “inactive” each time. Moreover, the Potency entry in [14], in test [15] and in [16] was “inactive” throughout. For the same molecule, the result in [2], in test [4] and in [17] was inactive.
Regarding `CC(=O)NS(=O)(=O)c1ccc(N)cc1`, the Potency entry in test [1], in [3], in test [9], in test [18], in test [10] and in test [11] was “inactive” in each case. The Potency entry in [12], in [13] and in [14] was “inactive” throughout. The molecule was called inactive in test [2] and in test [4].
